AmpC inh detg: blocks E. coli AmpC beta-lactamase in detergent assay. P00811. AmpC hydrolysis of nitrocefin, absorbance 480 nm, 0.01% Triton. Potency, µM (doses to about 114 µM), for inactives: top-dose activity change, negative = inhibition, usual class: inhibitors. 370,000 tested, 0.041% active;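 note: 0% = no-compound wells and -100% = no-enzyme wells; nearly all actives have a fitted effect of over 25% in size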
Target sequence (P00811 whole entry, looked up): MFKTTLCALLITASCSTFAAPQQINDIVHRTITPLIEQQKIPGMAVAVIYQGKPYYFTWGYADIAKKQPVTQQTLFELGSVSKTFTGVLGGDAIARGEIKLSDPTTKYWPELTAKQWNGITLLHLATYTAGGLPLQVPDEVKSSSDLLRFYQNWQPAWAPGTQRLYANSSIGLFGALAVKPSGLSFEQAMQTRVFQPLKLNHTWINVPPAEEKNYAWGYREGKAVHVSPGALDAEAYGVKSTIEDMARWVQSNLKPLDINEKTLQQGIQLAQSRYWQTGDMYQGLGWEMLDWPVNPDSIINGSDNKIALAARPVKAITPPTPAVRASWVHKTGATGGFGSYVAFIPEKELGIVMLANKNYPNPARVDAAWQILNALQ
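AmpC (5.3 nM in the dispensed reagent) in 20 mM phosphate pH 7.0 with 0.01% (detergent screen) or 0.0001% Triton X-100 was preincubated with compounds for 15 min at room temperature. Nitrocefin was then added from an 800 uM solution, and hydrolysis was followed at 480 nm.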
Vaccinia mCherry: inhibitors of vaccinia virus infection (mCherry reporter signal); Potency, µM (titrated, usually from 36.5 µM), inactives show at the highest dose activity change, negative = inhibition, hits mostly inhibitors; 310,000 tested, 0.63% active; Vaccinia virus mCherry reporter infection, fluorescence; calls by dose curve; tested in A549 cells; note: % is set by controls: 0 for no effect and ±100 for the full control effect; nearly all actives have a fitted effect of over 35% in size
AmpC inh no detg: blocks E. coli AmpC beta-lactamase in detergent-free assay; 330,000 tested, 0.52% active; AmpC nitrocefin hydrolysis, absorbance 480 nm, 0.0001% Triton; Potency, µM (top dose mostly 57.1 µM), for inactives: top-dose activity change, negative = inhibition, actives largely listed as inhibitors;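 note: plate controls were no compound for no effect and no enzyme for full effect; nearly all actives have a fitted effect of over 20% in size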
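AmpC (5.3 nM in the dispensed reagent) in 20 mM phosphate pH 7.0 with 0.01% (detergent screen) or 0.0001% Triton X-100 was preincubated with compounds for 15 min at room temperature. Nitrocefin was then added from an 800 uM solution, and hydrolysis was followed at 480 nm.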
Vaccinia Venus: vaccinia inhibition (Venus reporter); Vaccinia virus Venus reporter expression, fluorescence; Potency, µM (top dose mostly 36.5 µM), without a hit: at the highest dose activity change, negative = inhibition, usual class: inhibitors; 330,000 tested, 0.46% active; AID 720580; calls by dose curve; tested in A549 cells; note: % is set by controls: 0 for no effect and ±100 for the full control effect; nearly all actives have a fitted effect of over 30% in size
SARS PLP yeast: inhibitors of SARS-CoV papain-like protease in yeast; S. cerevisiae expressing SARS-CoV PLpro, growth rescue; Potency, µM (doses to about 32.9 µM), for inactives: top-dose activity, positive = growth rescue, usual class: activators; 330,000 tested, 0.19% active; AID 485353; calls by dose curve; note: 0% is about no effect; nearly all actives have a fitted effect of over 55% in size
The depositor's hits bear a star; i = inactive; ? = inconclusive; / = no result shown; [ ] = dose if it differs, or a comment. Most compounds without a hit are left out; they make up all but 1.3% or so of the library. Unless noted, calls come from the whole dose curve; as a rule, active = well fitted curve in the direction sought with a large enough effect; inconclusive = small, poorly fitted or top-dose-only effect, or another doubt; inactive = no such curve, though single readings can be large; an effect the other way counts as inactive or inconclusive. Potency is the fitted concentration of half-maximal effect.

SMILES | AmpC inh detg | Vaccinia mCherry | AmpC inh no detg | Vaccinia Venus | SARS PLP yeast
Cn1c(/C(C#N)=C/c2cccc(O)c2)nc2ccccc21 | 5% | -4% | -18% | -12% | -1%
Cc1cc(C(=O)Nc2cccc(-c3nc(CNC(=O)c4sc(C)nc4C)c(C)o3)c2)c(C)o1 | / | i | / | -18% | /
N#Cc1c(CSCC(=O)O)cc(=O)n2c1[nH]c1ccccc12 | 1% | / | -22% | / | -1%
CCN(CC)c1ccc(/C=N/NC(=O)OC)c(O)c1 | 0% | / | -18% | -12% | -23%
COc1ccc(-c2noc(CSc3nc4ccccc4[nH]3)n2)cc1OC | -1% | -14% | / | -12% | /
O=C(CN1c2ccccc2Sc2ccccc21)NNC(=S)Nc1ccc(Cl)cc1Cl | -8% | -28% | 16µM* | -23% | 5%
O=C1C=C(Nc2ccccc2)c2ccccc2C1=O | ? | ? | -27% | 7.9µM* | -2%
O=[N+]([O-])c1ccc(NN=Cc2cccc3ccccc23)nc1 | / | ? | / | 6% | /
O=C(N/N=C/c1ccc(Sc2ccccn2)o1)c1cccc([N+](=O)[O-])c1 | ? | -2% | 10µM* | -13% | 18%
COc1ccc(Oc2nc3ccccc3n(C)c2=O)cc1 | ? | i | -3% | -8% | -5%
CN(C)c1nc2cc(Cl)ccc2cc1CN(Cc1ccc2c(c1)OCO2)C(=O)c1ccoc1 | / | -9% | / | -2% | /
CN1c2ccc([N+](=O)[O-])cc2CC2(C(=O)NC(=O)NC2=O)C1c1ccccc1 (configuration not stated) | -11% | -2% | 4µM* | -11% | 17%
NS(=O)(=O)c1cccc(NS(=O)(=O)c2ccc(/C=C/C(=O)OCC(=O)c3ccccc3)cc2)c1 | -14% | -17% | 3.5µM* | -4% | 0%
O=C1C(Nc2ccccc2)=C/C(=N/S(=O)(=O)c2cccs2)c2ccccc21 | -5% | 8.9µM* | 10µM* | 10µM* | -76%
COc1cc(NC(=O)c2ccc([N+](=O)[O-])o2)ccc1NC(=O)c1cccs1 | -8% | 10µM* | -32% | 10µM* | 0%
N#Cc1c(N)n(C2OC(CO)C(O)C2O)c2ncnc(N)c12 (configuration not stated) | / | ? | / | 1µM* | /
CC1O[C@@H](OC2CC(O)[C@@]3(CO)C4C(O)C[C@@]5(C)C(C6=CC(=O)OC6)CC[C@]5(O)C4CC[C@]3(O)C2)C(O)C(O)C1O (some centres not stated) | / | 0.32µM* | / | 0.28µM* | /
O=C(NCc1cc(C(F)(F)F)ccc1Cl)c1cccc2c1C(=O)c1ccc(N3CCCCC3)cc1S2(=O)=O | / | -7% | -13% | 2% | -2%
COc1cc(/C=C2\SC(=S)N(Nc3ccccc3)C2=O)ccc1O | -13% | i | -21% | i | -12%
COC1OC(COC(=O)c2ccccc2)C(OC(=O)c2ccccc2)C1OC(=O)c1ccccc1 (configuration not stated) | -6% | / | -2% | / | 2%
C=Cc1ccc(C(=O)N2CCc3c(cnc(C)c3CNC(=O)c3ccc4c(c3)OCO4)C2)cc1 | / | -9% | / | -6% | /
CC(NC(=O)c1cc(F)ccc1F)c1nnc2n1CCN(Cc1ccco1)CC2 (configuration not stated) | / | -2% | / | 0% | /
O=C(CC1(c2cccc(F)c2)CC(=O)N(Cc2cccnc2)C1=O)N1CCCCCCC1 (configuration not stated) | / | -11% | / | -7% | /
Cc1nc(N2N=C(c3ccc(Cl)cc3)CC2c2ccco2)sc1C(=O)N(C)C (configuration not stated) | -14% | ? | 25%[11.4 µM] | -20% | 2%
COc1cc(=O)n2c(c1C(=O)N(C)Cc1nccs1)CCN(Cc1cccc(F)c1F)CC2 | / | -5% | / | 0% | /
SMILES | AmpC inh detg | Vaccinia mCherry | AmpC inh no detg | Vaccinia Venus | SARS PLP yeast
Cc1ccc(Nc2ncnc3nc[nH]c23)cc1 | / | -8% | / | -21% | /
C/C(=N\NC(=S)NC(C)C)c1ccc(Cl)s1 | ? | -18% | -9% | -28% | ?
Cc1cccc(C(=O)Nc2cccc(NC(=O)c3ccccc3)c2)c1 | 3% | -16% | 22µM* | -23% | 4%
O=C1C(Nc2ccccc2)=CC(=O)c2ncccc21 | / | -7%[60.7 µM] | / | -23%[60.7 µM] | /
Cc1cc(C)cc(NC(=O)COC(=O)COc2cccc3c2OC(C)(C)C3)c1 | ? | -9% | 35µM* | -8% | -16%
Cc1cc(C)nc(Sc2c(C)nn(-c3ccccc3)c2C)n1 | -15% | / | 41% | -9% | -6%
CCOc1ccc(N(CC(=O)Nc2cccc(OC)c2)S(=O)(=O)c2c(C)noc2C)cc1 | ? | i | 18µM* | -12% | -6%
CSc1ccc(C(=O)N2CCc3c(cnc(C)c3CNC(=O)c3cncs3)C2)cc1 | / | 0% | / | -2% | /
CO[C@H]1[C@H](NC(=O)c2ccsc2)c2ccccc2C12CCN(Cc1cc(Cl)ccc1O)CC2 | / | -28% | / | -18% | /
COc1ccccc1-c1nc2cc(C(=O)NC[C@H]3CCc4ccccc4O3)cc(NC(C)=O)c2n1C | / | -5% | / | 7% | /
Cn1cc([N+](=O)[O-])c(C(=O)Nc2cc(Oc3ccccc3)cc([N+](=O)[O-])c2)n1 | -15% | 14µM* | -44% | ? | -9%
COC(=O)c1c(NC(=O)CN2C(=O)NC3(CCc4ccccc4C3)C2=O)sc2c1CCCCC2 (configuration not stated) | -16% | -9% | 3.5µM* | -3% | -3%
C=C1C(O)[C@@H]2O[C@]3(CC[C@H](/C=C/C(C)[C@@H]4CC(C)=CC5(O[C@H](C[C@@](C)(O)C(=O)O)CCC5O)O4)O3)CC[C@H]2O[C@@H]1C(O)CC(C)[C@H]1OC2(CCCCO2)CCC1C (some centres not stated) | / | -23% | 54% | 0.32µM* | -7%
Cc1oc2c(c1C(=O)NCc1cccnc1)C(=O)c1ccccc1C2=O | -4% | ? | -14% | 0.56µM* | -3%
CSCCC(NS(=O)(=O)c1ccc2ccccc2c1)C(=O)OCC(=O)c1ccc(C(C)C)cc1 (configuration not stated) | -7% | -7% | 7.9µM* | -12% | -7%
